38 compounds from PubChem BioAssay (NCI) can be followed below.

Compounds without any hit were thinned out: in the full panel of roughly 83,000, 20% have a hit.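 Compound tested at a single concentration for 48 hours in 96-well plates; a percent growth value below 10 was scored as active.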 Values without a mark were called inactive. Active and inactive are the calls of the source.

One test concerns ACHN renal. As to the kind of experiment: NCI-60 one-dose screen, 48 h (100 = growth as untreated, 0 = no growth, -100 = all killed). As to conditions: 10 µM unless noted.
`O=S(=O)(c1ccccc1)n1ccc(-c2ccc3c(c2)CCO3)n1`: the growth was 78.4%.

For `COC1=CC(c2ccc[nH]2)=N/C1=C\c1[nH]c(C)c(C(=O)CCCCC(=O)NCc2ccccc2)c1C`, the growth is 50.2%.

Turning to `Nc1c(C(=O)Nc2cccc([N+](=O)[O-])c2)sc2nc3c(cc12)C(O)CCC3` (centres undefined), the growth was 92.1%.

For the compound `COc1cccc(NC(=O)c2sc3nc4c(cc3c2N)CCCC4)c1`, the growth is 44.2%.

In the case of `O=C(Nc1cccc(C(F)(F)F)c1)Nc1ccc(OCc2nnc(-c3ccccc3)o2)c(F)c1`, the growth was 6.63% (active).

In the case of `CC(=O)Nc1nc(C(=O)N2N=C(C)/C(=C/c3ccc(Cl)cc3)C2=O)cs1`, the growth is 108%.

As to `COc1cc(C(=O)OCCCCCCCCCCC[P+](c2ccccc2)(c2ccccc2)c2ccccc2)ccc1O`, the growth is -1.87% (active).

As for `O=C(NCCCN1CCN(CCCNC(=O)C2CCCCC2)CC1)C1CCCCC1`, the growth was 99.5%.

For the compound `COc1cc2c(cc1OC)C1(C)N(CC2)C(=O)OC1(C)C` (centres undefined), the growth was 107%.

With `CCCCCc1c(C)[nH]c(/C=c2\[nH]/c(=C3/C=c4ccccc4=N3)cc2OC)c1C`, the growth was -78.3% (active).

In the case of `COc1cc(-c2n[nH]nc2-c2ccc3c(c2)OCCO3)cc(OC)c1OC`, the growth was 12.3%.

The next test relates to CAKI-1 renal. Described as above. To be noted: 10 µM unless noted.
With `Clc1ccc([I+]c2ccc(Cl)cc2Cl)c(Cl)c1`, the growth is 27%.

`Cc1ccc(C2=NN(c3ccc(S(N)(=O)=O)cc3)C(c3cn(-c4ccccc4)nc3-c3ccccc3)C2)cc1` (centres undefined): the growth was 94.7%.

Consider `N#CC1=C(N)OC2=C(C(=O)CCC2)C1c1ccco1` (centres undefined), for which the growth is 93%.

Take `COC1=CC(c2ccc[nH]2)=N/C1=C\c1[nH]c(C)c(C(=O)CCCCC(=O)Oc2ccc3c(c2)CCC2C3CC[C@]3(C)[C@@H](O)CC[C@@H]23)c1C` (some centres undefined): the growth was 25.7%.

In the case of `COc1ccc(NC(=O)CSc2nc3ccccc3c(=O)n2Cc2cc(OC)c(OC)c(OC)c2)cc1`, the growth is 95.6%.

In the case of `Nc1c(C(=O)Nc2c(Cl)cccc2Cl)sc2nc3c(cc12)CCCCC3`, the growth was 69.4%.

Regarding `O=C(CN1CCN(c2cc3c(cc2F)c(=O)c(C(=O)O)cn3C2CC2)CC1)Nc1ccc(C(=O)/C=C/c2ccccc2)cc1`, the growth is 73.1%.

With `COc1cc(/C=C/C(=O)c2ccc(NC(=O)CN3CCN(c4cc5c(cc4F)c(=O)c(C(=O)O)cn5C4CC4)CC3)cc2)cc(OC)c1OC`, the growth was 57.2%.

With `NC(=O)c1c(NC(=O)c2ccc(OCC3CCCO3)cc2)sc2c1CCCC2` (centres undefined), the growth is 108%.

As for `COc1ccc(/C=C/C(=O)OCC(=O)NNC(=O)c2ccccc2)cc1OC`, the growth is 83.5%.

Consider `Cc1sc(N=Nc2ccc(N(C)C)cc2)[n+]([O-])c1C`, for which the growth is 110%.

Turning to `O=C(/C=C/c1ccccc1)n1c(-c2ccc(Cl)cc2)nc2ccccc21`, the growth is -39.4% (active).

As for `COC(=O)[C@H]1[C@H](OC)[C@@H](OC(=O)/C=C/c2ccncc2)CC2CN3CCc4c([nH]c5cc(OC)ccc45)[C@@H]3C[C@@H]21` (some centres undefined), the growth was 53.3%.

With `O=C1Nc2ccc(Br)cc2C1=N/C=c1\[nH]c(=O)/c(=C/c2ccc(Cl)cc2)s1`, the growth was 101%.

On to `Nc1c(C(=O)Nc2cccc(C(F)(F)F)c2)sc2nc3c(cc12)CCCCC3`, for which the growth was 16.2%.

For the compound `COc1cc(/C=C2\C=C(c3ccc(F)cc3)N(Cc3ccccc3)C2=O)cc(OC)c1OC`, the growth is 63.3%.

On to `Clc1nc(Cl)c2ncn(C/C=C/Cn3cnc4c(Cl)nc(Cl)nc43)c2n1`, for which the growth was -60% (active).

Take `NC(C(=O)O)C(O)c1ccc(OCc2ccccc2)c(OCc2ccccc2)c1` (centres undefined): the growth was 93.3%.

For `Nc1c(C(=O)Nc2ccccc2)sc2nc3c(cc12)CCC3`, the growth was 81.5%.

Turning to `COc1ccc(/C=C/c2cc(N3CCOCC3)c3cc(F)c(F)cc3n2)cc1OC`, the growth was 8.6% (active).

As to `O=[N+]([O-])c1cccc(-c2cc(-c3cc(Br)ccc3O)[nH]n2)c1`, the growth was 40.5%.

In the case of `COC1=CC(c2ccc[nH]2)=N/C1=C\c1[nH]c(C)c(C(=O)CCC(=O)Oc2ccc3c(c2)CCC2C3CC[C@]3(C)[C@@H](O)CC[C@@H]23)c1C` (some centres undefined), the growth is -39.3% (active).

As for `COc1ccc(C2=NN(c3ccc(S(N)(=O)=O)cc3)C(c3cn(-c4ccccc4)nc3-c3ccc(Cl)cc3)C2)cc1` (centres undefined), the growth is 90.9%.

With `COc1cc(CCn2nnc3c(NCCCCO)ncnc32)cc(OC)c1`, the growth is 92.7%.

Turning to `Clc1ccc(-c2nc(-c3ccco3)cn3ccnc23)cc1`, the growth is 50.2%.

For `O=C(c1ccncc1)N1N=C(c2ccc(Cl)cc2)CC1c1c[nH]c2ccccc12` (centres undefined), the growth was 90.2%.

For `COc1ccc(-c2cn[nH]c2-c2cc(OC)c3c(c2)OCCO3)cc1`, the growth is 56.9%.

For `O=S(=O)(c1ccccc1)n1ccc(-c2ccc3c(c2)CCO3)n1`, the growth was 75.3%.

`COC1=CC(c2ccc[nH]2)=N/C1=C\c1[nH]c(C)c(C(=O)CCCCC(=O)NCc2ccccc2)c1C`: the growth is -9.17% (active).

Take `Nc1c(C(=O)Nc2cccc([N+](=O)[O-])c2)sc2nc3c(cc12)C(O)CCC3` (centres undefined): the growth is 66.7%.

In the case of `COc1cccc(NC(=O)c2sc3nc4c(cc3c2N)CCCC4)c1`, the growth is 31%.

`O=C(Nc1cccc(C(F)(F)F)c1)Nc1ccc(OCc2nnc(-c3ccccc3)o2)c(F)c1`: the growth is 36.9%.

On to `CC(=O)Nc1nc(C(=O)N2N=C(C)/C(=C/c3ccc(Cl)cc3)C2=O)cs1`, for which the growth was 100%.

With `COc1cc(C(=O)OCCCCCCCCCCC[P+](c2ccccc2)(c2ccccc2)c2ccccc2)ccc1O`, the growth is -73.2% (active).

On to `O=C(NCCCN1CCN(CCCNC(=O)C2CCCCC2)CC1)C1CCCCC1`, for which the growth is 87.2%.

Take `COc1cc2c(cc1OC)C1(C)N(CC2)C(=O)OC1(C)C` (centres undefined): the growth was 102%.

Take `CCCCCc1c(C)[nH]c(/C=c2\[nH]/c(=C3/C=c4ccccc4=N3)cc2OC)c1C`: the growth was -38.7% (active).

For `COc1cc(-c2n[nH]nc2-c2ccc3c(c2)OCCO3)cc(OC)c1OC`, the growth was 18.4%.
